Assay results: PubChem BioAssay (NCI)
Compounds without any hit were thinned out: in the full panel of roughly 83,000, 20% have a hit.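 Cells were grown in 96-well plates and exposed to the test compound at a single concentration for 48 hours; results are reported as percent growth, with values below 10 considered active.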 Activity calls are given as the source filed them.

test system: NCI-H522 lung; assay: NCI-60 one-dose screen, 48 h (100 = growth as untreated, 0 = no growth, -100 = all killed); conditions: 10 µM
Experimental: Growth inhibition of the NCI-H522 human Non-Small Cell Lung tumor cell line is measured as a screen for anti-cancer activity. Cells are grown in 96 well plates and exposed to the test compound for 48 hours. Compounds are tested at a single concentration, which is 10^-5 M for most compounds. The reported endpoint is percent growth (GI% or GIPRCNT), where numbers from 0 - 100% represent growth inhibition, and numbers from -100% - 0 represent cell death. For example, a value of 40 represents 60% growth inhibition. A value of 0 means no net growth occurred over the course of the experiment. A value of -40 indicates 40% of cells at the beginning of the experiment died by the end of the experiment. A value of -100 means all cells are dead at the end of the experiment.
NCI-60 Human Tumor Cell Lines Screen was performed using the standard one-dose NCI protocol, which is described in more detail at https://dtp.cancer.gov/discovery_development/nci-60/default.htm.
Compounds with GIPRCNT values below 10 were considered active. Activity score was based on GIPRCNT using the following formula: […]
Score is 0 for GIPRCNT values of 100 or above, 50 for GIPRCNT values of 0, and 100 for GIPRCNT values of -100.

Structure (SMILES)	growth
C[C@H]1C[C@@H](n2cnc3c(N)nccc32)[C@H](O)[C@@H]1O	151% (inactive)
COc1ccc(/C=C/C(=O)/C=C/c2cc3ccccc3[nH]c2=O)cc1	48.8% (inactive)
Cc1nc2c(nnn2-c2ccccc2)c2nc(-c3ccccc3)oc(=O)c12	105% (inactive)
CCOC(=O)c1c2c(cn1Cc1ccccc1)-c1oncc1CC2	99% (inactive)
CCCCCCCCC/C(=N\NC(=O)c1ccncc1)c1ccc(O)c(O)c1O	36% (inactive)
CCCOC(=O)c1c(C)n(C)c2scc[n+]12	79.2% (inactive)
CCCCCCCCCCCCCCCC[n+]1cccc(C#N)c1	54.7% (inactive)
COc1ccc(Cn2cc3c(c2-c2ccc(OC)cc2)CCc2cnoc2-3)cc1	11.1% (inactive)
CCCCCCCCCC[N+](C)(C)C	18.1% (inactive)
CC(=O)Nc1ccc(CC#N)cc1Br	92.9% (inactive)
Cc1ccc(C(C)C)c(OCc2ccc(C(=O)N/N=C/c3cccc(O)c3O)cc2)c1	47.4% (inactive)
Nc1nc2c(c3cnccc13)C(c1ccc(Cl)c(Cl)c1)Cc1cnccc1-2 (stereo not given)	-16.4% (active)
CCCCCCCCCCCCCCCCCC1=NCCN1CCNC(C)=O	98.8% (inactive)
COc1ccc(C(=O)CN2C(=O)NC(c3ccccc3)(c3ccccc3)C2=O)cc1	96.5% (inactive)
CCOC(=O)C1=C(C(F)(F)F)NC(=O)NC1CN1C(=O)c2ccccc2C1=O (stereo not given)	115% (inactive)
CCCCCCCCCCCCCCCCCC1=NCCN1CS(=O)(=O)O	84.5% (inactive)
O=C(Nc1cccc(Cn2c(=O)[nH]c3ccc(Oc4ncccn4)cc3c2=O)c1)c1cccc(F)c1	60.9% (inactive)
COc1cc2oc(-c3ccc(NC(=O)c4ccccc4)cc3)cc(=O)c2c(OC)c1OC	70.2% (inactive)
CCCCCCCCCCCCc1ccc([N+](CC)(CC)CC)cc1	33.8% (inactive)
C[C@@H](c1ccc2c(c1)[nH]c1ccc(Cl)cc12)c1nc2ccc(Cl)cc2[nH]1	43.6% (inactive)

Structure (SMILES)	growth
CCCCCCNC(=O)Oc1ccc(/C(=C(/C)Cc2ccc(OC)cc2)c2ccc(OCCN3CCCCC3)cc2)cc1	85.6% (inactive)
CC1=C(C)C[C@]2(C(=O)O[C@H]3CCCC[C@@H]32)[S@](=O)C1	82.9% (inactive)
O=C(Nc1cccc(Cn2c(=O)[nH]c3ccc(Oc4ncccn4)cc3c2=O)c1)c1ccc(Cl)cc1	50.5% (inactive)
O=C(O)c1ccc(Br)nc1	87.8% (inactive)
CCOC(=O)NNc1[nH]c(-c2ccc(OC)cc2)cc1C#N	76% (inactive)
CCOC(=O)c1c(C)oc2ncnc(Nc3ccc(NC(=O)Nc4ccc(CC)cc4)cc3)c12	83.5% (inactive)
COc1ccc(OC)c(Cn2cc3c(c2-c2ccccc2)CCc2cnoc2-3)c1	56.4% (inactive)
N=C(N)c1ccc(-c2ccc(-c3ccc(F)cc3)s2)cc1	-58.9% (active)
OCC(O)C(O)CC1SCCS1 (stereo not given)	96.6% (inactive)
Clc1ccc(N/N=C(\c2ccccc2)c2ccccn2)nc1	1.35% (active)
O=C1N/C(=N\c2nnc(-c3ccc(O)cc3)s2)S/C1=C\c1ccccc1O	93.6% (inactive)
CCNc1nnc(COc2ccc(CNC(=O)CCCC/C=C/C(C)C)cc2OC)o1	83.7% (inactive)
COc1ccc(/C=C(/C(=O)N2CCCCC2)c2cc(OC)c(OC)c(OC)c2)cc1	-24.2% (active)
CCOC(=O)c1c(C)oc2ncnc(Nc3ccc(NC(=O)Nc4cccc(Cl)c4)cc3)c12	57.2% (inactive)
CC[C@H](Nc1ncnc2nc[nH]c12)c1nc2cccc(NCc3ccc(C(=O)NO)nc3)c2c(=O)n1-c1ccccc1	22.9% (inactive)
CCN(CCO)CCNc1ccc(C)c2sc3cc(OC)ccc3c(=O)c12	62.6% (inactive)
CCCCCCCCc1ccc(OCCOCC[N+](C)(C)CC)cc1 (tested in a mixture with another compound)	3.68% (active)
O=C(N/N=C/c1ccccc1Cl)c1cccc2ccccc12	84.5% (inactive)
COc1ccc(NC(=O)/C=C(C)/C=C/C=C(C)/C=C/C2=C(C)CCCC2(C)C)cc1	51.7% (inactive)
CCOC(=O)CNS(=O)(=O)CC(=O)c1ccccc1	89.8% (inactive)
